# Screens (PubChem)
# Sampled rows, rich in hits. Any-hit rate of the full collection: about 1.2%.
# Akt phos inh – blocks phosphorylation of Akt; Neuro2A IGF-stimulated pAkt S473 HTRF, 20 min; stronger effect = lower value; activity change, % for hits at 50 µM; actives 0.32% (n = 360,000); AID 651550; in the data active means activity change below about -80%; inconclusive means mostly about -51% to -80%; further: on the % scale 0 is the no-effect control and ±100 the full control effect
#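 Neuro2A cells (4,500/well, DMEM with 0.5% FBS) were treated with compound at a single 50 µM final concentration, stimulated with 6 nM IGF for 20 min at 37 °C, and lysed. Phospho-Akt Ser473 was read by HTRF as 665/615 ratio ×10^4.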
# gsp antag – antagonizes gsp, the McCune-Albright syndrome mutation; gsp-mutant cells, cAMP HTRF, 30 min; AID 624288; actives 0.4% (n = 340,000); Potency, µM (highest dose often 76.9 µM), for the others: at the highest dose activity change, negative = inhibition, usual class: inhibitors; calls by dose curve; cell line not stated here;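 further: intracellular cAMP measured with PDE inhibitor Ro 20-1724 present during compound exposure; potency means the concentration at half of the fitted maximal effect; on the % scale 0 is the no-effect control and ±100 the full control effect; nearly all actives have a fitted effect of over 65% in size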
#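 Cells in G418 medium, seeded 16-24 h, 37C; buffer exchange to DPBS + 1 mM CaCl2, 0.5 mM MgCl2, 0.05% BSA; cpds in DMSO + […] (300 uM stock), 30 min 37C; HTRF cAMP detection.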
# gsp agonist – agonists of gsp mutant (McCune-Albright syndrome) | actives 0.13% (n = 340,000) | Potency, µM (series often up to 76.9 µM), inactives show top-dose activation (cAMP increase), usual class: activators | gsp mutant cells, cAMP HTRF, 30 min | AID 624287; active means well fitted activation curve with a large enough effect; inconclusive means small, poorly fitted or top-dose-only effect, or another doubt; inactive means no such curve, though single readings can be large or run the other way; cell line not stated here;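 further: phosphodiesterase inhibitor Ro 20-1724 added with compounds to block cAMP breakdown; potency means the concentration at half of the fitted maximal effect; nearly all actives have a fitted effect of over 60% in size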
#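 Cells in DMEM/10% FBS with G418 were pretreated with compounds in DMSO plus […] (300 uM stock) for 30 min at 37C. cAMP was measured by HTRF (cAMP-d2 plus anti-cAMP antibody-K) after 30 min at room temperature.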
# RXFP1 ag – RXFP1 (human) receptor agonism; actives 0.3% (n = 370,000); Q9HBX9; HEK293T-RXFP1 cAMP TR-FRET, 30 min; response scale: percent of porcine relaxin response, buffer zero; Potency, µM (series often up to 57.5 µM), inactives show top-dose activation, usual class: activators; active means well fitted activation curve with a large enough effect; inconclusive means small, poorly fitted or top-dose-only effect; further: potency means the concentration at half of the fitted maximal effect; on the % scale 0 is the no-effect control and ±100 the full control effect; nearly all actives have a fitted effect of over 60% in size
# Target sequence (Q9HBX9 whole entry, looked up): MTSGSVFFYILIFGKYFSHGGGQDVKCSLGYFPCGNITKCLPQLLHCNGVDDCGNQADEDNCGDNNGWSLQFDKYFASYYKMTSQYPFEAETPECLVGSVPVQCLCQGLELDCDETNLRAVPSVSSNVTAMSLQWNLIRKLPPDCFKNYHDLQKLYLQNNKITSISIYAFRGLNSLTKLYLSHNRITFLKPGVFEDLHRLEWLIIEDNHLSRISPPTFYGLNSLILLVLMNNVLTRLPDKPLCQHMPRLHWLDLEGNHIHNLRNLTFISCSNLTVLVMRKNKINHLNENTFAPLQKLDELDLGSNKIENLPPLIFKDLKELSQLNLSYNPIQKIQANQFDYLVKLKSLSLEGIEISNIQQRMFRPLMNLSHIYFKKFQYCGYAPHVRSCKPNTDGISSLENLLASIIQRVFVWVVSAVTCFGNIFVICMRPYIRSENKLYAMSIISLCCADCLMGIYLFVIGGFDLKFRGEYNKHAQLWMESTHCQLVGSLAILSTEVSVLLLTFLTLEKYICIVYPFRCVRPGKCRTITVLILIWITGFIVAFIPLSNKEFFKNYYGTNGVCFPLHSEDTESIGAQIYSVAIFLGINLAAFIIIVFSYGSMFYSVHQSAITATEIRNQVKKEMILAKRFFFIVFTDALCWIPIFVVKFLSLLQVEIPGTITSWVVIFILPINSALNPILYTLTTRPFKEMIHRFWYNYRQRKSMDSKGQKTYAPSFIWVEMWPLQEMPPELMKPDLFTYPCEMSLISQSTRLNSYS
#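 HEK293 cells stably expressing RXFP1, treated 30 min at 37C with compounds plus PDE4 inhibitor Ro 20174; cAMP measured by HTRF TR-FRET. Normalized to buffer and 29 nM porcine relaxin; EC50 by Hill fit.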
# RXFP1 antagonist – antagonists of human relaxin receptor RXFP1; HEK293-RXFP1, relaxin-stimulated cAMP HTRF, 30 min; stronger effect = lower value; activity change, negative = inhibition, % at 57.5 µM; actives 0.59% (n = 350,000);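 active means activity change of -60% or lower, but not beyond a set lower limit; inconclusive means change between -60% and -40%, or beyond the set limit; inactive means change above -40%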; further: on the % scale 0 is the no-effect control and ±100 the full control effect
# Starred values were filed as active, the others as inactive; i = inactive; u = inconclusive; x = no result given; [ ] = dose if it differs, or a comment.
SMILES,Akt phos inh,gsp antag,gsp agonist,RXFP1 ag,RXFP1 antagonist
C[n+]1ccc(-c2ccccc2)c2ccccc21,i,5%,x,0%,x
Sc1ccccc1Cl,x,x,x,x,-6
O=c1[nH]c(O)c(N=Nc2ccc([N+](=O)[O-])cc2)c(=O)[nH]1,i,2%,u,14µM*,7
CC[C@@]1(O)C(=O)OCc2c1cc1n(c2=O)Cc2cc3c(NC(=O)CN)cccc3nc2-1,i,10%,10%[15.4 µM],14µM*,6
CCN(CC)C(=O)c1ccc(NC(=O)Cn2nc(-c3ccc(C)cc3)c3ccccc3c2=O)cc1,x,x,x,20%,-3
CC1Sc2c(C(=O)O)c(=O)c3cc(F)c(N4CCNCC4)cc3n21 (stereo unspecified),x,x,x,x,-3
COc1ccc(C(=O)C2CCCN(Cc3ccon3)C2)c(OC)c1 (stereo unspecified),i,50µM*,4%,4%,1
CCOC(=O)N(c1ccccc1)P1(=S)OCCO1,-110%*,1%,21%,-1%,-7
C[C@]12CC[C@H]3[C@@H](CCC4=CC(=O)CC[C@@H]43)[C@@H]1CC[C@@H]2OC(=O)CCC1CCCCC1,x,x,x,x,-11
CCN1CCCC1CNC(=O)C(O)(c1ccccc1)c1ccccc1 (stereo unspecified),x,x,x,x,5
O=c1c(C2CC(c3ccc(-c4ccc(Br)cc4)cc3)Cc3ccccc32)c(O)sc2ccccc12 (stereo unspecified),x,x,x,x,-72*
O=C(O)c1ccc2c(c1)C1C(Cl)C(Sc3ccccc3[N+](=O)[O-])CC1C(c1cccc([N+](=O)[O-])c1)N2 (stereo unspecified),i,-53%,-1%[15.4 µM],-1%,-89*
COc1ccc(CC2(CCc3ccncc3)C(=O)NC(=O)NC2=O)c(OC)c1,i,-2%,u,-1%,7
CNC(=O)Oc1cc2c(cc1C(C)(C)C)CCC2,i,-2%,u,x,-86*
C=CCNC(=O)c1c(N)n(Cc2ccco2)c2nc3ccccc3nc12,-99%*,3%,2%,2%,-18
O=C(O)CNC1c2ccccc2CSc2ccccc21 (stereo unspecified),i,-11%,10%,x,-63*
COc1cccc2c1C(=O)c1c(O)c3c(c(O)c1C2=O)C[C@@](O)(C(=O)CO)CC3OC1CC(N2CCOC(OC)C2)C(O)C(C)O1 (stereo partly specified),x,x,x,x,-19
CCN(CC)CCc1c[nH]c2ccccc12,x,x,x,x,10
O=C(c1ccc2c(c1)OCO2)C1CCCN(Cc2ccc(F)c(F)c2)C1 (stereo unspecified),i,-11%,-8%,1%,-22
CC(Cc1ccc2c(c1)OCO2)NO (stereo unspecified),x,x,x,x,14
CC(=O)c1c(O)n(-c2cccc(Cl)c2)c(=O)[nH]c1=O (tested in a mixture with another compound),i,5%,-1%[15.4 µM],-1%,2
CCOC(=O)C(O)(c1ccc(N(CC)S(=O)(=O)c2ccccc2)cc1)C(F)(F)F (stereo unspecified),i,-9%,-24%,2%,-7
CCC(=NCCN1CCOCC1)c1c(O)n(-c2ccccc2C)c(=O)[nH]c1=O,-122%*,5%,16%,0%,3
Cc1ccc(-c2c(C)n3c4c(=O)n(C)c(=O)n(C)c4nc3n2CCO)cc1,x,x,x,u,-9
O=C1NC(=S)NC(=O)C12C(c1ccccc1)NC(=S)NC2c1ccccc1 (stereo unspecified),i,5%,9%,2%,-8
SMILES,Akt phos inh,gsp antag,gsp agonist,RXFP1 ag,RXFP1 antagonist
CCCN(CCC)c1c([N+](=O)[O-])cc(S(N)(=O)=O)cc1[N+](=O)[O-],x,x,x,x,-73*
CC(C)c1ccc(N=Nc2c(O)[nH]c(=O)[nH]c2=O)cc1,i,-6%,-69%,-1%,0
CCc1cc2c(s1)N(CC(=O)OC)C(=O)CN=C2c1ccccc1OC,i,-6%,0%,0%,-3
Cc1oc(-c2ccccc2)nc1CN1C(=O)C(C)N=C(c2ccccc2F)c2cc(Cl)ccc21 (stereo unspecified),i,u,8%,2%,x
CC(C)Oc1cccc(C(=O)C2CCCN(Cc3ccon3)C2)c1 (stereo unspecified),i,2%,-10%,-1%,1
CC[n+]1c(/C=C/C=C/c2ccc(N(C)C)cc2)sc2ccccc21,i,u,-85%[15.4 µM],-30%,u
CC[C@H]1CN2CCc3cc(OC)c(OC)cc3C2C[C@@H]1C[C@H]1NCCc2cc(OC)c(OC)cc21 (stereo partly specified),i,11µM*,x,3%,x
O=C1CC(C(=O)N2CCC3(CC2)OCCO3)CN1CCc1ccccc1 (stereo unspecified),i,-1%,11%,5%,-5
CC(Cc1ccccc1)NCCn1cnc2c1c(=O)n(C)c(=O)n2C (stereo unspecified),x,x,x,x,20
CCN(CC)c1ccc(/C=C2\C(=O)NC(=O)N(Cc3ccco3)C2=O)cc1,i,-21%,-37%,7%,-66*
O=C(O)COc1ccc(Cl)cc1Cl,i,12%,-47%,x,2
O=C1NC(=O)N(Cc2ccco2)C(=O)/C1=C/c1cccn1CCOc1ccccc1Cl,i,30%,-8%,-1%,-61*
O=c1c2ccccc2nc(CSc2ncnc3nc[nH]c23)n1-c1ccccc1Cl,i,2%,8%,1%,5
CCN(c1ccc(C(O)(C(=O)OC)C(F)(F)F)cc1)S(=O)(=O)c1ccccc1 (stereo unspecified),-125%*,-17%,0%,3%,-2
COc1ccc(N2C(=O)/C(=C/C=C/c3ccccc3[N+](=O)[O-])C(=O)NC2=S)cc1,i,-6%,-4%[15.4 µM],1%,-77*
CN1C2CCC(C)(C)C1CC(OC(=O)C(O)(c1cccs1)c1cccs1)C2 (stereo unspecified),x,x,x,x,6
Clc1ccccc1N1CCNCC1,x,x,x,x,9
CCCCCCCSc1cc(OC)c(CCNC)cc1OC,i,14%,-81%,0%,-70*
Cc1ccc(-n2c(O)c(C=NCCN3CCOCC3)c(=O)[nH]c2=O)cc1,-128%*,0%,3%,-2%,-10
O=C1C=CC(=O)C2C1C1(Cl)C(Cl)=C(Cl)C2(Cl)C1(Cl)Cl (stereo unspecified),i,-18%,-8%,x,-95*
CCN(CC)C(=O)c1ccc(NC(=O)CCn2nc(-c3ccc(C)cc3)c3ccccc3c2=O)cc1,x,x,x,1%,-79*
CCC1(CCC(C)C)C(=O)NC(=O)NC1=O,x,x,x,x,6
O=c1nc(/C=C/c2ccc(Cl)cc2Cl)cc(C(F)(F)F)[nH]1,i,-5%,u,0%,-75*
Cc1[nH]n(-c2ccccc2)c(=O)c1C(C[N+](=O)[O-])c1ccccc1Cl (stereo unspecified),i,-10%,21%,2%,3
O=C1NC(=S)NC(=O)C12C(c1ccc(F)cc1)NC(=S)NC2c1ccc(F)cc1 (stereo unspecified),-118%*,8%,-27%,0%,6
N#CC(C#N)=NNc1ccc([N+](=O)[O-])cc1,i,50µM*,-19%,1%,-29
C[C@H]1CNCCc2ccc(Cl)cc21,x,x,x,x,-10
CCC(COC(=O)c1cc(OC)c(OC)c(OC)c1)(c1ccccc1)N(C)C (stereo unspecified),i,-16%,x,2%,-62*
